PMC5540273 (PLoS ONE, 2017)

Assays:
Details in all cases: concentration: 1 μM, replicates: in singlicate; n = 1
INSR = system: INSR
IRAK1 = system: IRAK1
IRAK3 = system: IRAK3
IRAK4 = system: IRAK4
ITK = system: ITK
[1] = system: JAK1(JH1domain-catalytic)
[2] = system: JAK1(JH2domain-pseudokinase)
[3] = system: JAK2(JH1domain-catalytic)
[4] = system: JAK3(JH1domain-catalytic)
JNK1 = system: T1, JNK1
T1 construct: gene MAPK8

JNK2 = system: T2, JNK2
T2 construct: gene MAPK9

JNK3 = system: T3, JNK3
T3 construct: gene MAPK10

KIT-autoinhibited = system: KIT-autoinhibited
KIT = system: KIT
LATS1 = system: LATS1
LATS2 = system: LATS2
LCK = system: LCK
LIMK1 = system: LIMK1
LIMK2 = system: LIMK2
LKB1 = system: T4, LKB1
T4 construct: gene STK11
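Also: KINOMEscan kinase panel screen.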

Row | Compound | %Inh (INSR) | %Inh (IRAK1) | %Inh (IRAK3) | %Inh (IRAK4) | %Inh (ITK) | %Inh [1] | %Inh [2] | %Inh [3] | %Inh [4] | %Inh (JNK1) | %Inh (JNK2) | %Inh (JNK3) | %Inh (KIT-autoinhibited) | %Inh (KIT) | %Inh (LATS1) | %Inh (LATS2) | %Inh (LCK) | %Inh (LIMK1) | %Inh (LIMK2) | %Inh (LKB1)
1 | O=C(Nc1n[nH]c2cc(-c3ccccc3F)ccc12)C1CC1 [SB-733371] | 0% | 0% | 0% | 0% | 0% | 0% | 17% | 27% | 0% | 33% | 16% | 15% | 0% | 10% | 27% | 0% | 6% | 0% | 0% | 30%
2 | CCCC(=O)Nc1n[nH]c2ncc(-c3cccc4ccccc34)cc12 [SB-642057] | 18% | 77% | 0% | 41% | 15% | 9% | 0% | 0% | 0% | 20% | 21% | 0% | 0% | 12% | 0% | 25% | 20% | 9% | 0% | 0%
3 | COc1cc(Nc2nccc(N3CCC(NC(=O)C(C)c4ccc(Cl)cc4)C3)n2)cc(OC)c1OC (stereo not drawn) [GSK1379757] | 0% | 41% | 68% | 10% | 11% | 20% | 0% | 86% | 0% | 3% | 6% | 0% | 0% | 2% | 0% | 1% | 8% | 1% | 22% | 7%
4 | CC(C)(C)c1ccc(C(=O)Nc2cn3cc(-c4ccccc4)ccc3n2)cc1 | 0% | 17% | 12% | 13% | 12% | 12% | 42% | 0% | 0% | 13% | 0% | 0% | 0% | 92.6% | 0% | 0% | 8% | 10% | 0% | 15%
5 | COC(=O)c1c(-c2ccccc2)c2cc(Br)ccc2c(=O)n1Cc1ccc(S(C)(=O)=O)cc1 | 13% | 19% | 32% | 18% | 30% | 19% | 0% | 6% | 0% | 97.2% | 98.8% | 98.6% | 6% | 54% | 31% | 30% | 0% | 0% | 0% | 0%
6 | Nc1nc(-c2ccccc2F)c(-c2ccnc3ccccc23)s1 [GW560459] | 94.4% | 30% | 17% | 15% | 3% | 18% | 0% | 9% | 0% | 56% | 87% | 87% | 0% | 9% | 0% | 0% | 11% | 1% | 0% | 0%
7 | Nc1n[nH]c2nnc(-c3ccccc3)c(-c3ccccc3)c12 [GW554060] | 3% | 12% | 9% | 19% | 12% | 21% | 0% | 10% | 0% | 19% | 23% | 15% | 0% | 18% | 0% | 4% | 14% | 6% | 11% | 0%
8 | COc1cccc(C2=C(Nc3cccc(C(=O)O)c3)C(=O)NC2=O)c1 [SB-390770] | 0% | 0% | 7% | 0% | 1% | 1% | 2% | 33% | 94.7% | 22% | 24% | 17% | 0% | 0% | 0% | 0% | 37% | 0% | 10% | 0%
9 | Cn1c(=O)c(F)c(Nc2ccc(I)cc2F)c2c(=O)n(OC[C@H](O)CO)cnc21 | 5% | 0% | 0% | 0% | 3% | 2% | 14% | 9% | 1% | 18% | 0% | 0% | 0% | 7% | 18% | 0% | 1% | 14% | 26% | 0%
10 | Nc1nccc2scc(-c3ccc4c(c3)CCN4C(=O)Cc3ccccc3)c12 [GSK2576924] | 0% | 0% | 0% | 0% | 4% | 19% | 0% | 4% | 0% | 0% | 10% | 0% | 5% | 74% | 0% | 0% | 11% | 3% | 14% | 9%
11 | CCc1nc(-c2cccc(C)c2)c(-c2ccncc2)s1 | 0% | 0% | 0% | 0% | 4% | 0% | 41% | 1% | 0% | 57% | 76% | 90.3% | 0% | 42% | 4% | 0% | 24% | 0% | 0% | 35%
12 | O=C1NC(=O)C(c2ccccc2)=C1Nc1cccc(O)c1 [SB-390534] | 0% | 0% | 0% | 0% | 0% | 0% | 17% | 15% | 0% | 22% | 13% | 4% | 0% | 10% | 21% | 0% | 24% | 0% | 0% | 0%
